Measurements as given in PubChem BioAssay (NCI).
About 83,000 compounds went through this panel and 20% of them were active in at least one assay; those are over-represented in the sample as a whole.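 How to read the values: 0–100, growth inhibition (40 = 60% inhibited); 0, no net growth; -100 to 0, cell death (-40 = 40% of starting cells died; -100 = all dead).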 A number with no mark means an inactive call. Calls of active or inactive are those of the source. How the source made its calls: active means growth percent below 10; inactive means the rest.

Legend:
Test in all cases: NCI-60 one-dose screen, 48 h (100 = growth as untreated, 0 = no growth, -100 = all killed)
Settings in all cases: 10 µM unless noted
T-47D breast = tested on: T-47D breast
BT-549 breast = tested on: BT-549 breast
MDA-MB-435 melanoma = tested on: MDA-MB-435 melanoma
SW-620 colon = tested on: SW-620 colon
MCF7 breast = tested on: MCF7 breast
HCT-116 colon = tested on: HCT-116 colon
HCC-2998 colon = tested on: HCC-2998 colon
KM12 colon = tested on: KM12 colon
MDA-MB-468 breast = tested on: MDA-MB-468 breast

Structure (SMILES) | growth (T-47D breast) | growth (BT-549 breast) | growth (MDA-MB-435 melanoma) | growth (SW-620 colon) | growth (MCF7 breast) | growth (HCT-116 colon) | growth (HCC-2998 colon) | growth (KM12 colon) | growth (MDA-MB-468 breast)
COc1ccc2[nH]c(=O)c(CSc3ccccc3Nc3nccc(-c4ccc(C(F)(F)F)cc4)n3)cc2c1 | 11.3% | -10.4% (active) | 32.3% | 17.5% | -17.5% (active) | -8.91% (active) | 18.8% | 29.2% | 13.6%
NS(=O)(=O)c1ccc(Nc2nc(SCC(=O)c3ccc(F)cc3)nc3ccccc23)cc1 | 19.5% | 44.2% | 0.411% (active) | 50.5% | 19.1% | 39% | 47.5% | 19.4% | 11.4%
N/C(=N\c1nc2ccccc2s1)NC(=O)Nc1ccccc1[N+](=O)[O-] | 34.1% | 10.5% | -45.1% (active) | 31% | 12.8% | 0.0336% (active) | 8.25% (active) | 1.31% (active) | -0.807% (active)
C=CCn1c(O)c(N=Nc2nc(-c3cc4ccccc4oc3=O)cs2)c2ccccc21 | 88.8% | 67.3% | 98.5% | 101% | 33.4% | 39.3% | 78.4% | 79.4% | 70.3%
COc1cc(/C=C/C(=O)c2cnn(-c3cc(=O)[nH]c4ccc(Br)cc34)c2C)cc(OC)c1OC | -47.3% (active) | -44.7% (active) | 0.423% (active) | -67.4% (active) | -46% (active) | -68.9% (active) | -96.8% (active) | -42.6% (active) | -80.6% (active)
O=C(c1ccc(Cl)cc1)C1[C@H](c2ccccc2Cl)[C@@H](c2ccccc2)NC12C(=O)Nc1ccccc12 (stereo partly drawn) | -6.74% (active) | -77.4% (active) | -82.8% (active) | -5.33% (active) | -19% (active) | -91.3% (active) | -46.2% (active) | -23.4% (active) | -44.8% (active)
N#C/C(=C/c1ccc([N+](=O)[O-])cc1)c1nnc(NC(=O)c2ccc(-n3c(=O)[nH]c4ccccc4c3=O)cc2)s1 | 85.8% | 107% | 105% | 100% | 84.9% | 94.8% | 108% | 90.8% | 98.5%
c1n[nH]cc1-c1nc2ccc3[nH]ncc3c2c2c1CC1(CC2)COC1 | 26.8% | -7.9% (active) | 30.7% | 8.89% (active) | 62.4% | 15.4% | 60.4% | 56.7% | -24.5% (active)
COc1c2c(cc3c1C(CCc1ccccc1)N(C)CC3)OCO2 (stereo not drawn) | -22.3% (active) | -28.8% (active) | 5.73% (active) | 1.49% (active) | -34.4% (active) | 3.07% (active) | -31.5% (active) | -28.3% (active) | -61.8% (active)
O=C(N/N=C/c1c[nH]c2ccccc12)Nc1ccc(F)c(Cl)c1 | 34% | 18.5% | 0.865% (active) | 41.3% | 9.25% (active) | 25.5% | 3.69% (active) | -14.7% (active) | -1.93% (active)
COc1cc(CNC(=O)C[C@H](C)CCC=C(C)C)ccc1OCc1cn(-c2ccc(Cl)cc2Cl)nn1 | 60.2% | 83.7% | 98.2% | 89.3% | 67.5% | 53.1% | 92.5% | 93.1% | 50.4%
CCOC(=O)/C(F)=C/C1CC1C(c1ccccc1)c1ccccc1 (stereo not drawn) | 70.7% | 117% | 84.8% | 75.1% | 80.7% | 62% | 102% | 83.5% | 36.2%
CCN1CCN(Cc2ccc(C(=O)Nc3cccc(Nc4ccc5c(OC)cccc5n4)c3)cc2C(F)(F)F)CC1 | -71.4% (active) | -94% (active) | -94.9% (active) | 7.01% (active) | -89.1% (active) | -56.4% (active) | -94% (active) | -37.6% (active) | -94.7% (active)
CCC1(OC(=O)c2ccccc2SSCCOC(=O)CCCCC2SCC3NC(=O)NC32)C(=O)OCc2c1cc1n(c2=O)Cc2cc3ccccc3nc2-1 (stereo not drawn) | 33.7% | 49.4% | 70.1% | 51.5% | 26.5% | 53.8% | 78.7% | 79% | -12.1% (active)
COc1ccc2[nH]c(O)c(N=Nc3nc(-c4ccc(Cl)cc4)cs3)c2c1 | -21.5% (active) | 25.9% | 33.2% | 2.98% (active) | -19% (active) | -74.9% (active) | 1.1% (active) | 4.66% (active) | -60.8% (active)
COc1cc(/C=C/C(=O)c2cnn(-c3cc(=O)[nH]c4ccccc34)c2C)cc(OC)c1OC | 10.7% | -4.19% (active) | 21.1% | 24.4% | 10.8% | 5.92% (active) | -1.51% (active) | 4.79% (active) | -35.3% (active)
COc1ccc2[nH]cc(-c3cc4nc(-c5cn(C)c6ncc(Br)cc56)cc(N)n4n3)c2c1 | -62.7% (active) | -57.3% (active) | -61.6% (active) | -74.4% (active) | -59.7% (active) | -95.9% (active) | -95% (active) | -49.8% (active) | -83.1% (active)
COc1ccc(-c2cc(C(=O)Oc3ccc(C=O)cc3OC)nn2-c2ccc(S(C)(=O)=O)cc2)cc1 | 92.2% | 105% | 98.3% | 109% | 84.5% | 98.3% | 116% | 103% | 107%
N#Cc1c(NC(=O)N2CCOCC2)n(-c2ccc(OC(F)(F)F)cc2)c2cc(F)ccc12 | 77.4% | 139% | 92.4% | 110% | 89% | 80.5% | 110% | 92.5% | 89.1%
CC(=O)Nc1ccc(S(=O)(=O)Nc2ccc(-c3ccc4c(c3)NC(=O)/C4=C\c3ccc[nH]3)cc2)cc1 | 20.7% | 42.6% | 99.7% | 114% | 14.4% | 87.1% | 96.9% | 51.6% | -7.1% (active)
O=C(Nc1ccc(F)cc1)Nc1nc2ccc([N+](=O)[O-])cc2s1 | -18.1% (active) | -53.2% (active) | 0.0184% (active) | 7.92% (active) | 1.6% (active) | 1.02% (active) | 11.8% | 9.04% (active) | -23.4% (active)
CC(C)CN1C(=O)/C(=C\C(=O)c2cc3ccccc3oc2=O)c2ccccc21 | 44.7% | 111% | 98.8% | 41% | 58.1% | 91.2% | 118% | 103% | 32.6%
O=C(NN1C(=O)/C(=C/C=C/c2ccc([N+](=O)[O-])o2)SC1=S)c1ccc(O)cc1 | -53.4% (active) | -94% (active) | -91% (active) | -69.1% (active) | -54.4% (active) | -85.1% (active) | -92.6% (active) | -95.2% (active) | -77.3% (active)
NC(=O)c1ccc(-c2ccc3ncnc(N4CCc5cc(F)c(Cl)cc54)c3c2)cn1 | 28% | 61.1% | 95.9% | 94.2% | 37.7% | 63.6% | 89.7% | 96.1% | -7.37% (active)
Cc1ccc(C2CC(c3ccc(NC(=S)Nc4ccccc4)cc3)=NN2c2ccc(S(N)(=O)=O)cc2)cc1 (stereo not drawn) | 24.5% | -10% (active) | 23.6% | 19.8% | 2.64% (active) | 10.1% | -16.9% (active) | 2.95% (active) | 9.79% (active)
Fc1ccc(N2CC(Cn3c(C(F)(F)F)cc4c(Cl)ncnc43)C2)c(F)c1 | 56.8% | -84.5% (active) | 15.9% | -79.6% (active) | 57.7% | -92.1% (active) | -91.4% (active) | 99.5% | -50.5% (active)
FC(F)(F)c1cc2c(Cl)ncnc2n1CCN1CCCCC1 | 70.5% | -3.05% (active) | 56% | 34% | 52.1% | 8.04% (active) | -75.1% (active) | 93.9% | -10.6% (active)
